Bioassay records: PubChem, several laboratories
RN4220 kill = S. aureus RN4220 growth inhibition; AID 1259311; 330,000 tested, 0.33% active; inhibition, % (no concentration beside the values); OD600, 16 h; in the data active means inhibition above about 85%;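 further: plate controls were untreated cells for no effect and reference antibiotic for full effect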
Sa ugtP lethal = kills S. aureus RN4220 lacking UgtP | growth inhibition, % (test concentration not listed) | S. aureus RN4220 ugtP deletion, OD600 growth, 16 h | AID 1259309 | 330,000 tested, 0.54% active; in the data active means growth inhibition above about 68%;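 further: plate controls were untreated wells for no effect and antibiotic for full effect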
TcdB inh = inhibitors of Clostridioides difficile toxin B glycohydrolase. 350,000 tested, 0.24% active. P18177. inhibition, % at 9.99 µM. TcdB glycohydrolase enzymatic assay, plate reader. AID 652162; in the data active means inhibition above about 10%
Target sequence (P18177 whole entry, looked up): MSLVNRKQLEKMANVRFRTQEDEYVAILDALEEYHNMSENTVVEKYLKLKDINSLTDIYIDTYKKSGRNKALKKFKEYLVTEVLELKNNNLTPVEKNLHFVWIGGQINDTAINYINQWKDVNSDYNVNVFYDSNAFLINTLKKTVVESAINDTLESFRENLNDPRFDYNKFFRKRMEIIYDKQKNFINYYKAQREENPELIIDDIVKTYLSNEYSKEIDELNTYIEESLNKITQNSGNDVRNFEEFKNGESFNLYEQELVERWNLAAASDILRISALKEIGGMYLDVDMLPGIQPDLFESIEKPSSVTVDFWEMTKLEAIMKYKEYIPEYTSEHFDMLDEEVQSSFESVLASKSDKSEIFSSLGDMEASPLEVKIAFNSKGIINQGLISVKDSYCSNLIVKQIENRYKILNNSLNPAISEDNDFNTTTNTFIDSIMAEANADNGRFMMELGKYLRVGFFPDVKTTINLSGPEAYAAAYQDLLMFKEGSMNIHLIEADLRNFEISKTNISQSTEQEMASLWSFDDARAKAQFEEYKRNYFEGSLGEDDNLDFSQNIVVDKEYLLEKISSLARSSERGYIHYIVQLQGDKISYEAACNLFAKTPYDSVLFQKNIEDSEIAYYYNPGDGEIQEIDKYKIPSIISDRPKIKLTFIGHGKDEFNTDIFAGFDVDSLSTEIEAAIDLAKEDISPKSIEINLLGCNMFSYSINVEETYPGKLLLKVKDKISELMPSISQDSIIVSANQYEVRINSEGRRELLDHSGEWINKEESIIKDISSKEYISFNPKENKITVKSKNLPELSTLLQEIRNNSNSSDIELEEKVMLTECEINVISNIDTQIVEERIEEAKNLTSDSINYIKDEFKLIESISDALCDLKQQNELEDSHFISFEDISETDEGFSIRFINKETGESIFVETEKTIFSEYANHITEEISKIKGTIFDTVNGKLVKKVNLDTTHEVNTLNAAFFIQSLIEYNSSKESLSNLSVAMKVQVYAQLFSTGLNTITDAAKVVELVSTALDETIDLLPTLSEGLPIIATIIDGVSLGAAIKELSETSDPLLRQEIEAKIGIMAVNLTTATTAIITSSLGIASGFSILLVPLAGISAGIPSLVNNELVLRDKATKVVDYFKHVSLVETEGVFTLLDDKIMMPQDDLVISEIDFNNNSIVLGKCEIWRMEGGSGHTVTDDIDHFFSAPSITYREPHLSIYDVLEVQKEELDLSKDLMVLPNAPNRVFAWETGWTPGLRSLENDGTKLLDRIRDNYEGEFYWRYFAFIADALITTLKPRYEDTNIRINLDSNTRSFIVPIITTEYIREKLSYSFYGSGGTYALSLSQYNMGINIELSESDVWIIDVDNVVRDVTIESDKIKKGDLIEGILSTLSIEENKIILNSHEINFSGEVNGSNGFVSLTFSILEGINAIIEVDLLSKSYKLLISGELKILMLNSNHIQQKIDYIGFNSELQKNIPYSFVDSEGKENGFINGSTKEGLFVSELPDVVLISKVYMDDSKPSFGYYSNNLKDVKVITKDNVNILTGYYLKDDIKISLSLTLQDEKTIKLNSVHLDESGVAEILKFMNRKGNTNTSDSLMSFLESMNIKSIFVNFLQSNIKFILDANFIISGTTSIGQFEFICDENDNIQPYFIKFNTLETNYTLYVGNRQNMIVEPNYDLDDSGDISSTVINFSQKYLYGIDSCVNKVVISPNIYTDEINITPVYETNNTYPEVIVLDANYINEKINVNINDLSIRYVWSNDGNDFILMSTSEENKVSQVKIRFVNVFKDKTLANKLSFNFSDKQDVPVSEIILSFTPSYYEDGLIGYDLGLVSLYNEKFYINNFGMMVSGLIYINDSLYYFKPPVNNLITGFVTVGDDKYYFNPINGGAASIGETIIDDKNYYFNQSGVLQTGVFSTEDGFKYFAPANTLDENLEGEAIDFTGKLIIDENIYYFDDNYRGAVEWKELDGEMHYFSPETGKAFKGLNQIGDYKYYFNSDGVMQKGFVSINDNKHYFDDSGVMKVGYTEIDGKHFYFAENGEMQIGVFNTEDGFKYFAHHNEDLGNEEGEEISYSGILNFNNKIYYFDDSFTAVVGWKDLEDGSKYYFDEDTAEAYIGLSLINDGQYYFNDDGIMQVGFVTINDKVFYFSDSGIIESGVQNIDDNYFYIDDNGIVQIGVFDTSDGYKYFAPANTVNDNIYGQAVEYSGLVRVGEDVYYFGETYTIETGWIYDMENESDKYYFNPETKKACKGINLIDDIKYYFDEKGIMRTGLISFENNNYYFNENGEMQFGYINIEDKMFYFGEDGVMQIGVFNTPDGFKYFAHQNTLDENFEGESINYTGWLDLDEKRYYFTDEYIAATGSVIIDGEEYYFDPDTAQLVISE
Vc quorum ag = inducers of Vibrio cholerae quorum light production without autoinducers; V. cholerae BH1578 lux reporter, luminescence, 6 h; 350,000 tested, 0.16% active; activation, % at 18.7 µM; AID 588436; in the data active means activation mostly above about 9.7%, no sharp cut-off
Numbers without * were called inactive; i = inactive; . = no result given. This is a sample that favours compounds with a hit; in the whole collection about 0.67% have one here.

SMILES | RN4220 kill | Sa ugtP lethal | TcdB inh | Vc quorum ag
O=C(NC(=S)Nc1ccccc1N1CCCC1)c1ccc(F)cc1 | 5 | 79 | . | 3
COc1ccc(NS(=O)CCCc2ccccc2)cc1 (stereo not given) | . | . | 11* | .
O=C(NC(=S)Nc1ccc(N2CCOCC2)cc1)c1cccc(Cl)c1 | 5 | 93* | 2 | 0
CN(C)CCNc1ccc(CO)c2sc3ccc(O)cc3c(=O)c12 | . | . | 25* | i
Brc1ccc(C2CN3CCSC3=N2)cc1 (stereo not given) | 9 | 10 | . | .
O=C(NNC(=O)c1ccccc1O)c1ccc(Cl)cc1 | 1 | 4 | . | 0
Cc1cccc(C(=O)NCC(=O)NCC(c2cccs2)N2CCOCC2)c1 (stereo not given) | 2 | 4 | 2 | -1
COc1ccc(C2=Nc3nc(-c4ccccc4)cn3C(c3ccc(OC)cc3)C2)cc1 (stereo not given) | -8 | 85* | 2 | 0
O=C(Cc1ccc(Cl)cc1)NC1CCCCCC1 | -6 | 10 | -6 | i
CC(C)CC(NC(=O)OC(C)(C)C)C(=O)N1CCC(C(=O)O)CC1 (stereo not given) | 3 | -6 | . | .
CC(C)(C)c1ccc(CNc2cc(N3CCOCC3)ccc2[N+](=O)[O-])cc1 | -4 | 92* | . | -1
O=C(COc1cccc(C(F)(F)F)c1)N1CCN(c2ccc(O)cc2)CC1 | 5 | -9 | 16* | 0
CCCCCCC(=O)O | 3 | 6 | -2 | 0
CN(N=Cc1cccc(Br)c1)C1=NS(=O)(=O)c2ccccc21 | 9 | 68 | . | .
Cc1ccc(NS(=O)(=O)c2ccc(C)c(NC(=S)NCCN3CCOCC3)c2)c(C)c1 | 13 | -4 | 16* | i
Cc1cc(N2C(=O)C(O)=C(C(=O)c3cc4ccccc4o3)C2c2ccc(OC(C)C)cc2)no1 (stereo not given) | 100* | 100* | -1 | i
COC(=O)C1=C(C)OC(N)=C(C#N)C12C(=O)Nc1ccccc12 (stereo not given) | -2 | 35 | 1 | 0
CC(=O)N1CCC2(CC1)CC(=NNC(=S)Nc1ccccc1F)c1cc(O)ccc1O2 | 9 | 8 | . | .
CN(C)C=Nc1ncc(C(=O)c2ccc(-c3ccccc3)cc2)s1 | 1 | -5 | . | .
CCOC(=O)C1(CC(C)=NNC(N)=O)CC(C)(C)OC1=O (stereo not given) | 3 | -2 | . | .
O=c1oc2cc(Oc3c([N+](=O)[O-])cc(C(F)(F)F)cc3[N+](=O)[O-])ccc2c2c1CCCC2 | 44 | 94* | . | 0
COc1cccc(N2C(CC(C)=O)c3cc(C(F)(F)F)ccc3S2(=O)=O)c1 (stereo not given) | 3 | -2 | . | .
CCCCn1c(NCc2ccc(N(C)C)cc2)nc2ccccc21 | 2 | 12 | -4 | 0
O=C(C1=CC(c2ccc(Br)cc2)CC(OCCCCO)O1)N1CCN(Cc2ccccc2)CC1 (stereo not given) | 6 | 2 | . | .
Cc1ccc(-n2sc3ccccc3c2=O)cc1 | 100* | 100* | . | 0
SMILES | RN4220 kill | Sa ugtP lethal | TcdB inh | Vc quorum ag
Clc1ccc2ccc3cccnc3c2n1 | 3 | 3 | 1 | -1
O=c1[nH]c(=O)n(C2CC(O)C(CO)O2)cc1F (stereo not given) | 99* | 99* | . | .
Cn1c(SCC(=O)c2cc3ccccc3o2)nnc1-c1ccccc1 | 9 | -9 | 11* | 0
Nc1nc(Nc2ccc(Cl)cc2)n[nH]1 | -2 | 10 | . | 0
COc1cc(OC)cc(C(=O)NNC(=O)CN2C(=O)NC(C)(c3ccc(C)cc3)C2=O)c1 (stereo not given) | 2 | -2 | 14* | 0
O=C(O)CC1SC(=NN=Cc2ccccc2O)N(c2ccc(O)cc2)C1=O (stereo not given) | -2 | -6 | . | .
O=C(Nc1ccc([N+](=O)[O-])cc1)Nc1nc(-c2ccc(Cl)s2)cs1 | 97* | 97* | 1 | 0
O=C(NN=C/C=C\c1ccccc1[N+](=O)[O-])c1cc(-c2ccccc2)nc2ccccc12 | -7 | -1 | . | .
Oc1c(Cl)cc(Cl)cc1/C=C/c1ccc2cccc(O)c2n1 | 91* | 86 | 1 | -1
CC(C)c1cc(C(=O)OCC(=O)NC(=O)NCc2ccco2)c(O)c(C(C)C)c1 | -7 | 94* | 2 | 0
Nc1nnc(-c2ccc([N+](=O)[O-])o2)s1 | 98* | 92* | 1 | -2
Cc1cc(C)cc(NC(=S)Nc2ccc(Cl)c(Cl)c2)c1 | 100* | 101* | 1 | -1
Cc1ccc(NS(=O)(=O)c2ccc3c(c2)NC(=O)CCS3)c(Cl)c1 | 96* | 90* | 2 | -1
CCCNC(=O)Nc1ccc2c(c1)C(=O)N(C)[C@H]1CC[C@H](CC(=O)NC3CCC3)O[C@@H]1CO2 | . | . | 14* | .
C#CCOCCOCCOCCNc1nc(N2CCN(C(=O)C(Cc3ccc(O)cc3)n3cc(C(N)C(C)CC)nn3)CC2)nc(N2CCN(C(=O)C(C(C)CC)n3cc(C(N)CC(C)C)nn3)CC2)n1 (stereo not given) | 0 | -3 | . | .
CCc1ccc(C(=O)NC(=S)Nc2ccc(N3CCOCC3)cc2)cc1 | -3 | 89* | 0 | 0
COc1ccc(/C=C/C(=O)OCC(=O)NC2CCCCC2C)c(OC)c1 (stereo not given) | 5 | 87* | 1 | i
O=C(NN=Cc1ccoc1)c1cc(O)cc(O)c1 | 3 | -7 | . | .
CCCCCCCCCCCCCCCC(=O)OC(CC(=O)O)C[N+](C)(C)C (stereo not given) | 42 | 99* | 2 | -1
Cc1c(N)c(C(C)(C)C)cc(C(C)(C)C)c1[N+](=O)[O-] | 5 | 95* | . | 0
O=C(NC(=S)Nc1ccc(S(=O)(=O)N2CCCCC2)cc1)c1ccc(Cl)cc1 | -10 | 91* | . | 0
Cc1ccc(/C=C/C(=O)NCc2ccc(S(N)(=O)=O)cc2)o1 | 1 | 0 | 0 | 0
O=C(/C=C/c1ccco1)NC(=S)Nc1cccc(-c2nc3ccccc3o2)c1 | 15 | 98* | . | -5
Clc1ccc(CN=C2Nc3ccccc3CS2)cc1 | 19 | 52 | . | 0
NC(=NOC(=O)Oc1ccccc1)c1ccc([N+](=O)[O-])cc1 | 6 | 8 | . | .
SMILES | RN4220 kill | Sa ugtP lethal | TcdB inh | Vc quorum ag
Oc1ccc(Cc2ccc(Cl)cc2)c(O)c1 | . | . | 10* | -1
Cc1onc(-c2ccccc2)c1C(=O)Nc1ncc([N+](=O)[O-])s1 | 80 | 82* | -1 | i
Cc1ccc(S(=O)(=O)NCCC(=O)NCc2ccccn2)cc1 | 4 | 19 | 1 | -1
CSc1nc(Cl)c(Cc2ccc(OC(C)C)cc2)c(N(C)C)n1 | -13 | 94* | 1 | 0
N#Cc1ccc(C23CC4(C2)C(CN(Cc2ccc(C(F)(F)F)cc2)C4c2ccccc2)C3c2ccc(Cl)nc2)cc1 (stereo not given) | -2 | 1 | . | .
CCOc1cc(C=NO)ccc1OCc1ccc(F)cc1 | 5 | 5 | . | .
COc1ccc(NC(=O)Cn2cnc3sc(C)c(S(=O)(=O)N4CCOCC4)c3c2=O)c(OC)c1 | 1 | 0 | 15* | 0
Cc1csc(NC(=O)C=Cc2ccc(C)o2)n1 | 3 | -5 | . | .
CCC(=NNC(=O)c1ccc(Br)cc1)c1ccccc1 | 4 | 6 | . | .
